Laboratory results from PubChem BioAssay AID588651 (The Scripps Research Institute Molecular Screening Center, 2011).
Unmarked numbers belong to inactive results. Activity calls are given as the source filed them. Rule as the data show it: active = inhibition above about 65%; inactive = the rest.

system: Fam108b; assay: Fam108b inhibitors and proteome off-target selectivity – biochemical, gel-based ABPP, recombinant soluble Fam108b, HTS hits, complex proteome, late-stage follow-up (AID 588651); conditions: FP-rhodamine labeling in proteome, at 20 µM, active compounds read high;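 also: Fam108b spiked into mouse brain membrane proteome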

Compound | inhibition
Cc1[nH]c2ccccc2c1C=NNC(=O)c1cccc(S(=O)(=O)Nc2cccc(C(F)(F)F)c2)c1 | 60%
COc1ccc2ccccc2c1C(O)c1nccn1C (centres undefined) | 0%
O=C(CCCSc1ccccc1)Nc1nc(-c2ccco2)c(-c2ccco2)s1 | 0%
O=C(Nc1ccc(F)cc1)Nc1ccc(N2CCCC2)c(S(=O)(=O)Nc2ccccc2Cl)c1 | 95% (active)
Oc1ccccc1C1Nc2cccc3cccc(c23)N1 | 0%
Cc1cc(NN=Cc2c(O)ccc3ccccc23)nc(-c2ccccc2O)n1 | 85% (active)
Cc1nc2scc(-c3ccccc3)c2c(=O)o1 | 80% (active)
Oc1ccc(C=NNc2ccnc3cc(Cl)ccc23)c(O)c1O | 20%
Oc1nc(Nc2cccc(Cl)c2)sc1/C=C1\C=Nc2ccccc21 | 80% (active)
Cc1cc(C)nc(SCc2ccc(C(=O)NN=Cc3cccc(O)c3O)cc2)n1 | 30%
Cn1c2ccccc2c2cc(C=NNC(=O)c3cc(O)ccc3O)ccc21 | 80% (active)
COc1cc2c(cc1NC(=O)Nc1ccccc1)oc1ccccc12 | 0%
O=C(Nc1cccc(-c2csc(Nc3ccc(Cl)cc3)n2)c1)c1cc([N+](=O)[O-])cc(C(F)(F)F)c1 | 65% (active)
Cc1ccc(-c2csc3nc(C(C)C)oc(=O)c23)c(C)c1 | 90% (active)
O=c1oc(-c2ccccc2F)nc2scc(-c3ccccc3)c12 | 98% (active)
CCc1ccc(S(=O)(=O)N=C2C=C(Sc3ncn[nH]3)C(=O)c3ccccc32)cc1 | 60%
Oc1ccc(C2Nc3cccc4cccc(c34)N2)c(O)c1 | 0%

Compound | inhibition
Nc1c(S(=O)(=O)c2cccc(Cl)c2)c2nc3ccccc3nc2n1N=Cc1ccc(O)c(O)c1 | 75% (active)
COc1ccc(NC(=S)Nc2ccc3nsnc3c2)cc1 | 0%
COc1cccc(C=NNC(=O)c2[nH]c(C)c(C(=O)NN=Cc3cccc(OC)c3O)c2C)c1O | 75% (active)
O=C(Nc1ccc(-c2csc(Nc3cccc(C(F)(F)F)c3)n2)cc1)c1cccc(C(F)(F)F)c1 | 95% (active)
COc1ccc(-c2csc3nc(-c4ccccc4F)oc(=O)c23)cc1 | 95% (active)
CCNc1ccc2noc3c2c1C(=O)c1ccccc1-3 | 0%
CCCCCCCCCCCCCCCC[n+]1ccc(C=NO)cc1 | 0%
Cc1ccc2nc(CSc3nc(C)ccc3C#N)[nH]c2c1 | 50%
COc1cccc(C=NNc2nc(Nc3ccc([N+](=O)[O-])cc3)nc(N3CCCC3)n2)c1O | 65% (active)
CSC[C@@H]1NC(=S)N(c2ccc(C)cc2)C1=O | 0%
CCn1nc([N+](=O)[O-])c(C(C#N)c2nc3cc(C(F)(F)F)ccc3s2)c(Cl)c1=O (centres undefined) | 0%
CC(C)(C)c1nc2scc(-c3cccs3)c2c(=O)o1 | 80% (active)
O=C(O)CCCNc1cc(N2CCN(C(=O)c3ccco3)CC2)c2noc3c2c1C(=O)c1ccccc1-3 | 40%
CCOc1cc(/C=C2\C(=O)N(c3nc(-c4ccc(Br)cc4)cs3)N=C2c2ccccc2)ccc1O | 70% (active)
Clc1ccccc1C(c1ccccc1)(c1ccccc1)n1ccnc1 | 0%
O=C(Nc1ccc(N2CCCC2)c(S(=O)(=O)Nc2cccc(C(F)(F)F)c2)c1)c1cccs1 | 85% (active)
CCN(c1ccccc1)S(=O)(=O)c1ccc(NC(=O)c2nc(S(C)(=O)=O)ncc2Cl)cc1 | 0%
